Source: PubChem (National Center for Advancing Translational Sciences (NCATS))
Cruzain Triton = cruzain (T. cruzi) inhibition with detergent; P25779; purified cruzain, Z-FR-AMC fluorescence, 0.01% Triton; Potency, µM, for inactives: max response, negative = inhibition, usual class: inhibitors; 200,000 tested, 0.43% active; AID 1478;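 further: plate controls were neutral wells for no effect and buffer without enzyme for full effect; nearly all actives have a fitted effect of over 40% in size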
Target sequence (P25779 123-467 limits assumed): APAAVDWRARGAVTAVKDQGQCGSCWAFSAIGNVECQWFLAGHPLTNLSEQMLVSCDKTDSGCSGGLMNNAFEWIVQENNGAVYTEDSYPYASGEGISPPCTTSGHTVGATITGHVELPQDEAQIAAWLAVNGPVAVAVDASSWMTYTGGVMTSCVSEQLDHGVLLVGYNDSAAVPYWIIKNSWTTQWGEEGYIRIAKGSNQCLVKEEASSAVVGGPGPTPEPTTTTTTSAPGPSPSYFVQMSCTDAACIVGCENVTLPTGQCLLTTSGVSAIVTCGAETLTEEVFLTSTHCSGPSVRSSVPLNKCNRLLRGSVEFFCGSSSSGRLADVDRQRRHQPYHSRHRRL
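Purified cruzain (1.5 nM final) was preincubated with compounds for 15 min at room temperature in 100 mM sodium acetate pH 5.5, 5 mM DTT, 0.01% Triton X-100. Reaction started with 2 uM Z-FR-AMC; AMC fluorescence change over 60 s gave activity.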
Cruzain inh noDet = cruzain (T. cruzi) inhibition without detergent; AID 1476; 200,000 tested, 2.3% active; Potency, µM, for the others: max response, negative = inhibition, usual class: inhibitors; purified cruzain, Z-FR-AMC fluorescence, no detergent;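 further: plate controls were enzyme without inhibitor for no effect and buffer without enzyme for full effect; nearly all actives have a fitted effect of over 40% in size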
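Detergent-free condition (0.00005% Triton X-100) in acetate buffer pH 5.5 with DTT. 1.5 nM enzyme and compound were pre-mixed 15 min, then 2 uM Z-FR-AMC substrate added; reaction progress from fluorescence change between first and third reads (60 s).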
Papain counter = papain (Carica papaya) inhibition counter-screen. 410 tested, 41% active. purified papain, Z-FR-AMC fluorescence cleavage. Potency, µM, for the others: max response, negative = inhibition, usual class: inhibitors. shares compounds with Cruzain Triton;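 further: 0% = no-compound wells and -100% = no-enzyme wells; nearly all actives have a fitted effect of over 35% in size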
Target sequence (P00784 whole entry, looked up): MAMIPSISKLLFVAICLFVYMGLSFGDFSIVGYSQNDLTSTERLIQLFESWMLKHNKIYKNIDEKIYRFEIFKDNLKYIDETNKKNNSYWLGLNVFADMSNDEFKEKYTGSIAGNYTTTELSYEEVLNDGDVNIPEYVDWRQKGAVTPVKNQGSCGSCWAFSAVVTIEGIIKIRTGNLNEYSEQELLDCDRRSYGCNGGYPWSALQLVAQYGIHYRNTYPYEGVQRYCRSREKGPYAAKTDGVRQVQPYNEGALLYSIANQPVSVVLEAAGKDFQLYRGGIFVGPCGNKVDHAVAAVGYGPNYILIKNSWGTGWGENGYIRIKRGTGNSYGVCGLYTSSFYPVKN
Active calls of the source: *; ? = inconclusive; . = no result given. The list is not random: actives were taken first. Their share in the collection is about 2.5%. The call rests on the fitted dose curve; in most records, active means well fitted curve in the direction sought with a large enough effect; inconclusive means small, poorly fitted or top-dose-only effect, or another doubt; inactive means no such curve, though single readings can be large; an effect the other way counts as inactive or inconclusive. Potency means the concentration at half of the fitted maximal effect.

SMILES | Cruzain Triton | Cruzain inh noDet | others
COc1ccc(NC(=O)C(NC(=O)/C=C\c2ccc3c(c2)OCO3)c2ccc(OC)cc2)cc1 (stereo unspecified) | -4.1% | ?
COc1cccc(CN2C(=O)c3ccccc3Sc3ccc(C(=O)NCCc4ccc(Cl)cc4)cc32)c1 | -2.7% | 20µM* | Papain counter=7.5%
CC(C)COC(=O)c1nnsc1NC(=O)Nc1ccccc1 | 3.2% | 15.8µM* | Papain counter=11.9%
Cc1ccc(-n2nc3c(N4CCC(C(=O)N5CCCCC5)CC4)nnc(C)c3c2C)cc1 | -4.0% | -5.4%
COC(=O)c1sc(N)c(C(=O)OC)c1COC(=O)[C@@H](NS(=O)(=O)c1cccc(Cl)c1)C(C)C | -7.6% | 10.4%
O=C(NCc1ccco1)c1ccc2nc3sc4c(c3c(=O)n2c1)CCCC4 | 10µM* | 22.3% | Papain counter=25.1µM*
N#C/C(=C(/O)CSc1ccccc1C(=O)O)c1nc2ccccc2s1 | 4.1% | -3.1%
COC(=O)CN1C(=O)C(C)(C)c2cc(S(=O)(=O)Nc3ccc(C(C)C)cc3)ccc21 | -5.9% | ?
COc1ccc(NC(=O)c2cc3ccccn3n2)cc1 | -0.8% | -10.0%
CCOc1ccc(-c2cc(CCCC(=O)NCCc3ccc(SC)cc3)no2)cc1 | -1.1% | -12.9%
Cc1ccc(S(=O)(=O)c2c(O)cc(C)c(NS(=O)(=O)c3ccc(Cl)cc3)c2C)cc1 | -3.8% | ?
Cc1ccc(-n2ncc3c(=O)n(CC(=O)Nc4cccc(Cl)c4)cnc32)cc1C | -6.5% | 15.8µM*
CC(C)(C)C(=O)O/N=C1/C(=O)N(c2ccccc2)c2ccccc21 | 1.58µM* | 20µM* | Papain counter=25.1µM*
CC1CCc2sc(C(=O)Nc3nnc(SCc4ccc(F)cc4)s3)cc2C1 (stereo unspecified) | -9.7% | 10µM*
O=C(N/N=C\c1ccc(CNS(=O)(=O)c2ccccc2)o1)C(=O)Nc1ccc(F)cc1 | 1.3% | ?
CSCC[C@H](NC(=O)COc1ccc(Cl)cc1Cl)c1nc2ccccc2[nH]1 | 6.31µM* | 7.5% | Papain counter=-3.7%
Cc1c(C(=O)OCc2ccccc2)[nH]c2c1C(=O)CC(c1ccc(Cl)cc1)C2 (stereo unspecified) | 0.3% | 7.94µM*
Cc1oc(-c2ccc(C(=O)NC(C)c3ccccc3)cc2)nc1CS(=O)(=O)c1ccccc1 (stereo unspecified) | -4.0% | 1.0%
Cc1cccc(CN2C(=O)c3ccccc3S(=O)(=O)c3ccc(C(=O)OCC4CCCO4)cc32)c1 (stereo unspecified) | -1.4% | 6.4%
CCN(c1ccccc1C)S(=O)(=O)c1nnc(NC(=O)c2ccc(OC)c(OC)c2)s1 | -1.0% | -5.9%
COc1ccccc1NC(=O)CSc1oc(-c2cccs2)nc1S(=O)(=O)c1ccccc1 | -4.2% | ?
Cc1ccc(OCCCCn2c(CCNC(=O)C3CCCCC3)nc3ccccc32)cc1 | . | . | Papain counter=31.6µM*
N[C@@H](CSC1c2ccccc2-c2ccccc21)C(=O)O | -1.4% | -10.0%
COc1ccc(-c2nc(C)c(CCNC(=O)c3cccs3)s2)cc1 | -9.4% | -0.6%
CCOC(=O)CNc1nc(C#N)nc(N2CCOCC2)n1 | 2.24µM* | 2µM* | Papain counter=2.24µM*
SMILES | Cruzain Triton | Cruzain inh noDet | others
CCCc1ccc(Oc2coc3cc(OCC(=O)Nc4ccccc4C)ccc3c2=O)cc1 | -3.5% | 5.8%
CCOc1ccc2[nH]c(=O)c(CN(Cc3nnnn3Cc3ccco3)C3CCCCC3)cc2c1 | 6.31µM* | 10µM* | Papain counter=-9.4%
C=CC(C)(C)c1[nH]c2ccccc2c1C1=C(O)C(=O)C(c2c[nH]c3c(CC=C(C)C)cccc23)=C(O)C1=O | 31.6µM* | ? | Papain counter=4.47µM*
O=C(O)CSC1=NCCN1 | 7.8% | 0.0%
Fc1ccccc1N1CCN(c2nccn3nc(-c4ccc(Br)cc4)cc23)CC1 | -2.3% | 0.6%
Cc1ccc(OCCn2c(CCNC(=O)C3CCCCC3)nc3ccccc32)cc1 | 1.26µM* | -9.5% | Papain counter=-13.7%
CCN(c1ccccc1)c1nc(N)nc(C#N)n1 | . | . | Papain counter=11.2µM*
COc1ccc2c(c1)c1c(c(=O)n(-c3ccc(F)c(Cl)c3)c(=O)n1Cc1ccccc1C)n2C | -1.5% | -6.9%
CC(C)c1ccc(C2N3CCCN23)cc1 (stereo unspecified) | -2.1% | -5.8%
CCOc1cc(CNC(=O)C2CCN(c3nc4ccccc4[nH]3)CC2)cc(OCC)c1OCC | 0.7% | 1.3%
O=C(O)c1cc[c]([Hg][S]c2ncnc3nc[nH]c23)cc1 | -1.3% | 17.9%
CC(C)c1ccc(NC(=O)COc2nnc(-c3cccs3)c(-c3cccs3)n2)cc1 | -7.0% | 4.9%
NC(=S)N/N=C\c1ccc(-c2cccc(Cl)c2Cl)o1 | 0.631µM* | 0.631µM* | Papain counter=2.82µM*
COc1cc(CNc2cccc(F)c2)cc(Br)c1O | -5.4% | 25.1µM*
COc1cccc(NC(=O)CSc2nc3c([nH]c4ccccc43)c(=O)n2-c2cccc(Cl)c2)c1 | -0.2% | -22.1%
O=C(COC(=O)C(Cc1c[nH]c2ccccc12)NC(=O)c1ccc(Cl)cc1)c1ccc(Cl)cc1 (stereo unspecified) | -2.3% | ?
CCc1ccccc1Nc1nn2c(=O)c3ccc(C(=O)NCCC4=CCCCC4)cc3nc2s1 | -4.2% | 25.1µM*
O=C(NCCCc1nc2ccccc2n1CCCCOc1ccccc1)C1CCCCC1 | . | . | Papain counter=5.0%
O=C(COC(=O)CNC(=O)C1CCCCC1)Nc1ccc2ccccc2c1 | 4.47µM* | 7.94µM* | Papain counter=-14.1%
CCOc1cc(/C=N\Nc2ccc([N+](=O)[O-])cc2)ccc1OCC(=O)Nc1ccc(C)c(C)c1 | 5.3% | ?
Nc1cccc2c(N)cccc12 | -5.2% | 1.9%
COc1ccccc1N1CCN(C(=O)Nc2ccc([N+](=O)[O-])cc2)CC1 | -9.6% | -8.8%
O=c1oc(-c2ccccc2)nc2c1C1(CCCCC1)Cc1ccccc1-2 | -0.5% | 25.1µM*
CCN(CC)C(=O)c1sc2c(c1C)c(=O)n(-c1ccc(C)c(C)c1)c(=O)n2CC(=O)Nc1ccc(F)cc1 | -1.7% | ?
O=C(Nc1ccc(OCc2ccccc2)cc1)c1cccc([N+](=O)[O-])c1 | -2.0% | -29.6%
SMILES | Cruzain Triton | Cruzain inh noDet | others
CCc1ccccc1N(CC)C(=O)Cn1nc(Cc2ccncc2)c2ccccc2c1=O | -3.6% | 6.9%
COc1ccc2[nH]c(=O)c(CN(Cc3nnnn3Cc3ccco3)C3CCCCC3)cc2c1 | 7.08µM* | 7.94µM* | Papain counter=-41.8%
O=C(CC1Sc2ccccc2NC1=O)Nc1cccc(C(F)(F)F)c1 (stereo unspecified) | -1.2% | -20.9%
CC(=O)Nc1ccc(/C=C/C(=O)c2ccc(-n3nncc3-c3ccccc3)cc2)cc1 | . | . | Papain counter=-6.2%
Cc1c(N=Cc2cccs2)c(=O)n(-c2ccccc2)n1C | 4.3% | -9.4%
Nc1nc(N2CCCCC2)nc(N(c2ccccc2)c2ccccc2)n1 | -5.4% | 5.9%
CC(=O)Nc1ccc(S(=O)(=O)NCc2ccc3c(c2)cc(C)n3C)cc1 | -0.1% | -5.7%
CC(C)CC(=O)O/N=C1\C(=O)N(c2ccccc2)c2ccccc21 | 0.631µM* | 2.51µM* | Papain counter=1.12µM*
CCc1c(O)nc(SCC(=O)Nc2ccc3c(c2)CCC3)[nH]c1=O | 1.0% | -11.7%
Cc1cccc(OCCn2c(SCC(N)=O)nc3ccccc32)c1 | -9.6% | ?
COC(=O)c1c(-c2cccs2)csc1NC(=O)c1ccc(C(C)(C)C)cc1 | -3.2% | ?
COc1ccc(OC)c(CCNc2ncnc3onc(-c4ccc(Cl)cc4)c23)c1 | -4.3% | -3.7%
CCOc1cc(-c2nnc(SCC(=O)NCCCOC)nc2-c2ccc(OC)c(OCC)c2)ccc1OC | -1.3% | ?
CN1C(=O)C(/C(N)=N/NC(=O)c2ccccc2)C2CC1(C)Oc1ccccc12 (stereo unspecified) | -2.3% | -1.7%
CNS(=O)(=O)c1cn(CC(=O)N2CCN(c3cc(C)ccc3C)CC2)cc1S(=O)(=O)NC | -8.5% | ?
